PubChem BioAssay (NCI)
The panel holds about 79,000 compounds, 15% with a hit somewhere; the sample as a whole holds those more often. A number with no mark means an inactive call. Calls of active or inactive are those of the source. Rule as the data show it: active = growth inhibition above about 70%; inactive = the rest.

Experiments:
[1] = NCI Yeast Anticancer Drug Screen. Data for the rad52 strain (AID 147);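 also: 0% = growth of vehicle-treated control cultures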; conditions: S. cerevisiae rad52 mutant growth inhibition, active compounds read high
Method in brief: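 Vehicle-treated cultures served as the reference for growth inhibition of compound-exposed yeast bearing a DNA repair mutation.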

[2] = NCI Yeast Anticancer Drug Screen. Data for the wt1 strain (AID 149);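 also: 0% = growth of vehicle-treated wt1 cultures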; conditions: S. cerevisiae wt1 strain (SPY 50644) growth inhibition, active compounds read high
Method in brief: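 Growth inhibition read against vehicle controls after compound exposure of the wt1 yeast strain.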

[3] = NCI Yeast Anticancer Drug Screen. Data for the rad50EPP+ strain (AID 151);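 also: 0% = growth of vehicle-treated control cultures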; conditions: S. cerevisiae rad50 mutant strain, active compounds read high
Method in brief: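 In this screen, rad50EPP+ yeast were exposed to compounds. Growth inhibition was scored against vehicle-treated controls.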

[4] = NCI Yeast Anticancer Drug Screen. Data for the mgt1 strain (AID 153); conditions: S. cerevisiae mgt1 mutant growth inhibition, active compounds read high
Method in brief: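 mgt1 strain exposed; growth vs vehicle control recorded as inhibition.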

[5] = NCI Yeast Anticancer Drug Screen. Data for the rad50 strain (AID 155);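 also: 0% = growth of vehicle-only cultures of the same strain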; conditions: S. cerevisiae rad50 strain growth inhibition, active compounds read high
Method in brief: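 Readout: growth inhibition relative to vehicle-treated cultures. Compound exposure was carried out in a genetically defined yeast strain deficient in DNA damage repair.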

[6] = NCI Yeast Anticancer Drug Screen. Data for the mec2-1 strain (AID 157); conditions: S. cerevisiae mec2-1 strain, active compounds read high
Method in brief: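 Vehicle-treated cultures served as reference for growth inhibition of compound-exposed mec2-1 yeast.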

[7] = NCI Yeast Anticancer Drug Screen. Data for the rad14 strain (AID 159);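 also: 0% = growth of vehicle-treated control cultures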; conditions: S. cerevisiae rad14 strain growth inhibition, active compounds read high
Method in brief: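 Growth inhibition vs vehicle controls; genetically altered yeast strain (DNA damage repair defect) treated with test compounds.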

[8] = NCI Yeast Anticancer Drug Screen. Data for the sgs1 mgt1 strain (AID 161);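 also: 0% = growth of cultures given vehicle only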; conditions: S. cerevisiae sgs1 mgt1 strain, active compounds read high
Method in brief: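 Test agents were incubated with a DNA-repair-mutant yeast strain. Growth was then read and compared against vehicle-treated controls.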

[9] = NCI Yeast Anticancer Drug Screen. Data for the CLN2oe strain (AID 163);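 also: 0% = growth of vehicle-only control cultures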; conditions: S. cerevisiae CLN2oe strain, active compounds read high
Method in brief: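 Inhibition relative to vehicle-treated yeast is reported. Cells: strain with genetic alteration in cell-cycle control, grown with compound.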

[10] = NCI Yeast Anticancer Drug Screen. Data for the cln2 rad14 strain (AID 165);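 also: 0% = growth equal to vehicle treated cultures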; conditions: S. cerevisiae cln2 rad14 strain, active compounds read high
Method in brief: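 Each compound was tested on cln2 rad14 yeast. Inhibition of growth was calculated against vehicle-exposed controls.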

[11] = NCI Yeast Anticancer Drug Screen. Data for the bub3 strain (AID 167); conditions: S. cerevisiae bub3 mutant strain, active compounds read high
Method in brief: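 Readout: yeast growth inhibition, expressed relative to vehicle-only wells. The test organism is a mutant strain from a panel with lesions in DNA repair or checkpoint genes.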

[12] = NCI Yeast Anticancer Drug Screen. Data for the wt2 strain (AID 169);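 also: 0% = growth of vehicle-treated yeast cultures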; conditions: S. cerevisiae wt2 strain growth inhibition, active compounds read high
Method in brief: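 Inhibition of yeast growth was determined after compound treatment, normalised to controls receiving only vehicle.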

[13] = NCI Yeast Anticancer Drug Screen. Data for the mlh1 strain (AID 171);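 also: 0% = growth of vehicle-treated control cultures of the same strain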; conditions: S. cerevisiae mlh1 strain growth inhibition, active compounds read high
Method in brief: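 Vehicle-normalised growth inhibition of a repair- or checkpoint-altered yeast strain following compound treatment.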

[14] = NCI Yeast Anticancer Drug Screen. Data for the sgs1 strain (AID 173);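 also: 0% = growth of vehicle-only control cultures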; conditions: S. cerevisiae sgs1 mutant, active compounds read high
Method in brief: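 Screen format: yeast with repair or checkpoint alterations, compound exposure, growth read relative to vehicle.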

[15] = NCI Yeast Anticancer Drug Screen. Data for the mlh1 rad18 strain (AID 175); conditions: S. cerevisiae mlh1 rad18 strain growth inhibition, active compounds read high
Method in brief: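 Vehicle-treated cultures served as the reference for growth inhibition in a yeast strain carrying DNA damage repair alterations exposed to each compound.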

[16] = NCI Yeast Anticancer Drug Screen. Data for the rad18 strain (AID 177); conditions: S. cerevisiae rad18 mutant growth inhibition, active compounds read high
Method in brief: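 Test articles were incubated with altered yeast defective in DNA damage repair. Results are given as inhibition of growth versus vehicle.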

[17] = at 5.0 µM (retest, dose inferred, filed as 0.5)
[18] = at 50.0 µM (retest, dose inferred, filed as 5.0)

Structure (SMILES): CCOc1ccc(NC(=O)C2=C(C)NC(C)=C(C(=O)Nc3ccc(OCC)cc3)C2c2cccc([N+](=O)[O-])c2)cc1
- growth inhibition ([1]; at 1.2 µM): -2%
- growth inhibition ([1]; at 3.7 µM): 0%
- growth inhibition ([1]; at 11.0 µM): 5%
- growth inhibition ([1]; at 33.0 µM): 49%
- growth inhibition ([1]; at 100.0 µM): 82% (active)
- growth inhibition ([2]; at 1.2 µM): 1%
- growth inhibition ([2]; at 3.7 µM): -3%
- growth inhibition ([2]; at 11.0 µM): -5%
- growth inhibition ([2]; at 33.0 µM): -28%
- growth inhibition ([2]; at 100.0 µM): 79% (active)
- growth inhibition ([3]; at 1.2 µM): -1%
- growth inhibition ([3]; at 3.7 µM): -1%
- growth inhibition ([3]; at 11.0 µM): 1%
- growth inhibition ([3]; at 33.0 µM): 3%
- growth inhibition ([3]; at 100.0 µM): -4%
- growth inhibition ([4]; at 1.2 µM): -1%
- growth inhibition ([4]; at 3.7 µM): -2%
- growth inhibition ([4]; at 11.0 µM): -3%
- growth inhibition ([4]; at 33.0 µM): 30%
- growth inhibition ([4]; at 100.0 µM): 92% (active)
- growth inhibition ([5]; at 1.2 µM): -3%
- growth inhibition ([5]; at 3.7 µM): -1%
- growth inhibition [5, 17]: -10%
- growth inhibition ([5]; at 11.0 µM): -1%
- growth inhibition ([5]; at 33.0 µM): 39%
- growth inhibition [5, 18]: 84% (active)
- growth inhibition ([5]; at 50.0 µM): 26.4%
- growth inhibition ([5]; at 100.0 µM): 79% (active)
- growth inhibition ([6]; at 1.2 µM): -1%
- growth inhibition ([6]; at 3.7 µM): -2%
- growth inhibition [6, 17]: 0%
- growth inhibition ([6]; at 11.0 µM): 1%
- growth inhibition ([6]; at 33.0 µM): 36%
- growth inhibition [6, 18]: 96% (active)
- growth inhibition ([6]; at 50.0 µM): 34.6%
- growth inhibition ([6]; at 100.0 µM): 90% (active)
- growth inhibition ([7]; at 1.2 µM): -2%
- growth inhibition ([7]; at 3.7 µM): -2%
- growth inhibition ([7]; at 11.0 µM): -1%
- growth inhibition ([7]; at 33.0 µM): 9%
- growth inhibition ([7]; at 100.0 µM): 86% (active)
- growth inhibition [8, 17]: -12%
- growth inhibition [8, 18]: 29%
- growth inhibition ([8]; at 50.0 µM): 27.1%
- growth inhibition ([9]; at 1.2 µM): 0%
- growth inhibition ([9]; at 3.7 µM): -2%
- growth inhibition ([9]; at 11.0 µM): -7%
- growth inhibition ([9]; at 33.0 µM): 4%
- growth inhibition ([9]; at 100.0 µM): 81% (active)
- growth inhibition [10, 17]: -4%
- growth inhibition [10, 18]: 90% (active)
- growth inhibition ([10]; at 50.0 µM): 55.3%
- growth inhibition ([11]; at 1.2 µM): -3%
- growth inhibition ([11]; at 3.7 µM): -2%
- growth inhibition [11, 17]: -8%
- growth inhibition ([11]; at 11.0 µM): 1%
- growth inhibition ([11]; at 33.0 µM): 54%
- growth inhibition [11, 18]: 97% (active)
- growth inhibition ([11]; at 50.0 µM): 41%
- growth inhibition ([11]; at 100.0 µM): 93% (active)
- growth inhibition ([12]; at 1.2 µM): -3%
- growth inhibition ([12]; at 3.7 µM): -2%
- growth inhibition ([12]; at 11.0 µM): -2%
- growth inhibition ([12]; at 33.0 µM): 22%
- growth inhibition ([12]; at 100.0 µM): 87% (active)
- growth inhibition ([13]; at 1.2 µM): -2%
- growth inhibition ([13]; at 3.7 µM): -1%
- growth inhibition ([13]; at 11.0 µM): 1%
- growth inhibition ([13]; at 33.0 µM): 25%
- growth inhibition ([13]; at 100.0 µM): 86% (active)
- growth inhibition ([14]; at 1.2 µM): -2%
- growth inhibition ([14]; at 3.7 µM): 0%
- growth inhibition ([14]; at 11.0 µM): 4%
- growth inhibition ([14]; at 33.0 µM): 44%
- growth inhibition ([14]; at 100.0 µM): 84% (active)
- growth inhibition [15, 17]: -7%
- growth inhibition [15, 18]: 95% (active)
- growth inhibition ([15]; at 50.0 µM): 59.9%
- growth inhibition ([16]; at 1.2 µM): -4%
- growth inhibition ([16]; at 3.7 µM): -3%
- growth inhibition ([16]; at 11.0 µM): 3%
- growth inhibition ([16]; at 33.0 µM): 45%
- growth inhibition ([16]; at 100.0 µM): 83% (active)

Structure (SMILES): Cc1cc(C)nc(NS(=O)(=O)c2ccc(Nc3c4ccccc4nc4c(C(=O)NCCO)cccc34)cc2)n1
- growth inhibition ([1]; at 1.2 µM): -2%
- growth inhibition ([1]; at 3.7 µM): -1%
- growth inhibition ([1]; at 11.0 µM): 2%
- growth inhibition ([1]; at 33.0 µM): 21%
- growth inhibition ([1]; at 100.0 µM): 59%
- growth inhibition ([2]; at 1.2 µM): -1%
- growth inhibition ([2]; at 3.7 µM): -2%
- growth inhibition ([2]; at 11.0 µM): -2%
- growth inhibition ([2]; at 33.0 µM): -35%
- growth inhibition ([2]; at 100.0 µM): -9%
- growth inhibition ([3]; at 1.2 µM): -3%
- growth inhibition ([3]; at 3.7 µM): 0%
- growth inhibition ([3]; at 11.0 µM): 1%
- growth inhibition ([3]; at 33.0 µM): 3%
- growth inhibition ([3]; at 100.0 µM): -14%
- growth inhibition ([4]; at 1.2 µM): 0%
- growth inhibition ([4]; at 3.7 µM): -1%
- growth inhibition ([4]; at 11.0 µM): -2%
- growth inhibition ([4]; at 33.0 µM): -1%
- growth inhibition ([4]; at 100.0 µM): 32%
- growth inhibition ([5]; at 1.2 µM): -1%
- growth inhibition ([5]; at 3.7 µM): 1%
- growth inhibition [5, 17]: -17%
- growth inhibition ([5]; at 11.0 µM): 6%
- growth inhibition ([5]; at 33.0 µM): 25%
- growth inhibition [5, 18]: 91% (active)
- growth inhibition ([5]; at 50.0 µM): 39.2%
- growth inhibition ([5]; at 100.0 µM): 68%
- growth inhibition ([6]; at 1.2 µM): -1%
- growth inhibition ([6]; at 3.7 µM): -1%
- growth inhibition [6, 17]: -13%
- growth inhibition ([6]; at 11.0 µM): 1%
- growth inhibition ([6]; at 33.0 µM): 3%
- growth inhibition [6, 18]: 6%
- growth inhibition ([6]; at 50.0 µM): 3.4%
- growth inhibition ([6]; at 100.0 µM): 24%
- growth inhibition ([7]; at 1.2 µM): 0%
- growth inhibition ([7]; at 3.7 µM): 1%
- growth inhibition ([7]; at 11.0 µM): 4%
- growth inhibition ([7]; at 33.0 µM): 9%
- growth inhibition ([7]; at 100.0 µM): 26%
- growth inhibition [8, 17]: -9%
- growth inhibition [8, 18]: 56%
- growth inhibition ([8]; at 50.0 µM): -10.7%
- growth inhibition ([9]; at 1.2 µM): 0%
- growth inhibition ([9]; at 3.7 µM): -3%
- growth inhibition ([9]; at 11.0 µM): -3%
- growth inhibition ([9]; at 33.0 µM): -2%
- growth inhibition ([9]; at 100.0 µM): 10%
- growth inhibition [10, 17]: 16%
- growth inhibition [10, 18]: 6%
- growth inhibition ([10]; at 50.0 µM): 81.2% (active)
- growth inhibition ([11]; at 1.2 µM): 0%
- growth inhibition ([11]; at 3.7 µM): 0%
- growth inhibition [11, 17]: -17%
- growth inhibition ([11]; at 11.0 µM): 2%
- growth inhibition ([11]; at 33.0 µM): 0%
- growth inhibition [11, 18]: 2%
- growth inhibition ([11]; at 50.0 µM): 0%
- growth inhibition ([11]; at 100.0 µM): 16%
- growth inhibition ([12]; at 1.2 µM): -1%
- growth inhibition ([12]; at 3.7 µM): -2%
- growth inhibition ([12]; at 11.0 µM): -2%
- growth inhibition ([12]; at 33.0 µM): -2%
- growth inhibition ([12]; at 100.0 µM): 27%
- growth inhibition ([13]; at 1.2 µM): -3%
- growth inhibition ([13]; at 3.7 µM): -2%
- growth inhibition ([13]; at 11.0 µM): 0%
- growth inhibition ([13]; at 33.0 µM): -1%
- growth inhibition ([13]; at 100.0 µM): 30%
- growth inhibition ([14]; at 1.2 µM): -3%
- growth inhibition ([14]; at 3.7 µM): -1%
- growth inhibition ([14]; at 11.0 µM): 1%
- growth inhibition ([14]; at 33.0 µM): 2%
- growth inhibition ([14]; at 100.0 µM): 30%
- growth inhibition [15, 17]: -8%
- growth inhibition [15, 18]: 44%
- growth inhibition ([15]; at 50.0 µM): 65.3%
- growth inhibition ([16]; at 1.2 µM): -4%
- growth inhibition ([16]; at 3.7 µM): -1%
- growth inhibition ([16]; at 11.0 µM): 0%
- growth inhibition ([16]; at 33.0 µM): 7%
- growth inhibition ([16]; at 100.0 µM): 30%
